Source: PubChem (National Center for Advancing Translational Sciences (NCATS))
ALDH1A1 inh: qHTS Assay for Inhibitors of Aldehyde Dehydrogenase 1 (ALDH1A1). Purified ALDH1A1, NADH fluorescence, propionaldehyde substrate. Aldehyde dehydrogenase 1A1 (Homo sapiens), P00352. Potency, µM (highest dose often 75.3 µM), for the others: top-dose activity, negative = inhibition, actives largely listed as inhibitors. hit rate 7.3% among 220,000;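 further: potency means the concentration at half of the fitted maximal effect; plate controls were no enzyme wells and a reference inhibitor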
PNC assembly inh: High Content Assay for Compounds that inhibit the Assembly of the Perinucleolar Compartment. hit rate 3.1% among 140,000. PC3M PTB-GFP, PNC prevalence imaging, 16 h; hits give low values. activity change (PNC), negative = inhibition, % at 10 µM;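 active means readout at or below -70, meaning at least 70% loss of cells showing the perinucleolar compartment, a nuclear body marking cancer cells; inconclusive means readout between -30 and a set limit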;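 further: plate controls were DMSO wells for no effect and camptothecin positive control wells for full effect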
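Compounds are pinned in duplicate onto adhered PC3M cells stably expressing GFP-tagged PTB and incubated 16 h at 37 C. Cells are then fixed, nuclei stained with Hoechst, and PNC-positive cells counted.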
Lamin A splicing: qHTS Assay for Modulators of Lamin A Splicing; HeLa LMNA splicing GFP/RFP minigene ratio, 48 h; Potency, µM (doses to about 46.1 µM), for the others: top-dose ratio change, negative = inhibition, usual class: inhibitors; hit rate 0.01% among 200,000; active means well fitted inhibition curve with a large enough effect in the signal ratio, with a control signal flat, not every such curve was filed as active; inconclusive means small, poorly fitted or top-dose-only effect, or effect the other way, or a change in a side signal; the % refers to the signal ratio; further: potency means the concentration at half of the fitted maximal effect
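Read-out is the ratio of GFP to DsRed2 object intensity, acquired by 488 nm laser-scanning cytometry on HeLa lamin A-EGFP minigene reporter cells. Compound incubation 48 hrs at 37 °C in Opti-MEM with 2% FBS; DMSO 0.5% final.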
ALOX12 inhib: qHTS Assay for Inhibitors of 12-hLO (12-human lipoxygenase); hit rate 0.12% among 150,000; AID 1452, 2008; Polyunsaturated fatty acid lipoxygenase ALOX12 (Homo sapiens), P18054; purified 12-hLO, xylenol orange hydroperoxide absorbance; Potency, µM (highest dose often 57.1 µM), for inactives: at the highest dose activity change, negative = inhibition, most hits filed as inhibitors; active means well fitted inhibition curve with a large enough effect; inconclusive means small, poorly fitted or top-dose-only effect; further: potency means the concentration at half of the fitted maximal effect; nearly all actives have a fitted effect of over 55% in size
Target sequence (P18054 whole entry, looked up): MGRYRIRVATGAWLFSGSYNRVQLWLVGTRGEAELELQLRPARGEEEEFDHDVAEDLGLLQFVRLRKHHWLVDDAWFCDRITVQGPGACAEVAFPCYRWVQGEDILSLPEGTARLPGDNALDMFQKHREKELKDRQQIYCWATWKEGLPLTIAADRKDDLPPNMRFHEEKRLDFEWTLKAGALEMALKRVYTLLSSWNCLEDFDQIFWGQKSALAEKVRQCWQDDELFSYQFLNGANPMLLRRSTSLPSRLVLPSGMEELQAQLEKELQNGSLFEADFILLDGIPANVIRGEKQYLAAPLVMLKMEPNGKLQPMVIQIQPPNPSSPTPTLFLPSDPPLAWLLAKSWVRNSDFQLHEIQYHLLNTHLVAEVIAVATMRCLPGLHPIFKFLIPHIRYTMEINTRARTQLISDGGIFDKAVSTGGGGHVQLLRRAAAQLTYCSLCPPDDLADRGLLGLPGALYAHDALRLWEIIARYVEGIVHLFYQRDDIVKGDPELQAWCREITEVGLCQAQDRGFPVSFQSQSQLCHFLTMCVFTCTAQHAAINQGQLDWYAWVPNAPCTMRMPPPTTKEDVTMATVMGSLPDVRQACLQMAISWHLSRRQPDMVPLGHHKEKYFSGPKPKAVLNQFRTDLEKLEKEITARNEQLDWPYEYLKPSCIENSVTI
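Purified human 12hLO (150 nM final) was preincubated with compounds for 15 min at room temperature in 25 mM Hepes pH 7.0, 0.01% Triton X-100, then reacted with 40 uM arachidonic acid for 30 min. Hydroperoxide was detected with ferrous iron/xylenol orange.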
HPGD inh: qHTS Assay for Inhibitors of HPGD (15-Hydroxyprostaglandin Dehydrogenase). 15-hydroxyprostaglandin dehydrogenase [NAD(+)] (Homo sapiens), P15428. purified HPGD, NADH fluorescence kinetic, PGE2 substrate. Potency, µM, for inactives: top-dose activity change, negative = inhibition, actives largely listed as inhibitors. hit rate 4.3% among 150,000; further: potency means the concentration at half of the fitted maximal effect
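NADH formation kinetics: reaction with 30 uM PGE2 and 1 mM NAD+ (final), 20 nM enzyme, Tris-HCl pH 8 with Tween 20, after 15 min compound preincubation at room temperature. Fluorescence change, last versus first of five reads.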
* marks the source's active call; other numbers are inactive results; u = inconclusive; x = no result shown; [ ] = another dose, or the depositor's remark. Shown are actives, neighbours in structure and some others; about 10% of the full set was active somewhere. Unless noted, the call rests on the fitted dose curve; in most records, active means well fitted inhibition curve with a large enough effect (not every such curve was filed as active); inconclusive means small, poorly fitted or top-dose-only effect, or another doubt; inactive means no such curve, though single readings can be large or run the other way. Unless noted, on the % scale 0 is the no-effect control and ±100 the full control effect.

SMILES | ALDH1A1 inh | PNC assembly inh | Lamin A splicing | ALOX12 inhib | HPGD inh
COC(=O)c1ccc(C(NC(=O)OCc2ccccc2)/C(F)=C/[C@@H](C)C(=O)NCc2cccnc2)cc1 (stereo partly specified) | -9% | x | x | -5% | -8%
COc1ccc2c(c1)C(=O)[C@@H](OC(=O)NCc1ccco1)[C@H](c1ccc(OC)c(Br)c1)O2 | u | x | x | x | -14%
COc1ccc(S(=O)(=O)N(C)C)cc1NC(=O)COC(=O)CC1CCCC1 | u | x | -7%[46 µM] | x | x
CC1CCN(c2ccccc2NC(=S)NC(=O)C(C)(C)C)CC1 | 1.3µM* | x | x | x | x
N#CC1=C(N)C(C#N)(C#N)C(c2cccnc2)C2CCCC=C12 (stereo unspecified) | u | 3 | 15% | 0% | -28%
CCN1CCN(C(=O)C2CCC(CNS(=O)(=O)c3ccccc3)CC2)CC1 (stereo unspecified) | -15% | 1 | 6% | 2% | -6%
Cc1ccc(C(=O)Nc2ccccc2C(N)=O)o1 | 3% | 44 | 9% | -7% | -4%
COC(=O)c1c(-c2ccc(C)cc2)csc1NC(=S)NC(=O)c1cc(OC)cc(OC)c1 | 20µM* | -8 | -8% | 3% | -13%
CCN(CC)C(=O)c1ccc(C)c(Br)c1 | 7% | 22 | -7% | 1% | 18µM*
O=C(CNC(=O)Cc1ccccc1)N=Nc1c(O)n(Cc2ccc3c(c2)OCO3)c2ccccc12 | 4µM* | u | 3% | -5% | x
Cc1ccc(Cl)cc1NC(=O)COC(=O)c1ccc(COc2ccc3c(C)cc(=O)oc3c2)cc1 | u | -113* | 5% | -4% | u
CCN(CC)C(=O)C1CCCN(c2ccccc2[N+](=O)[O-])C1 (stereo unspecified) | 13µM* | x | u | x | x
CC(C)c1cnc2c(c1SCC(=O)N1CCCCC1)c(=O)n(C)c(=O)n2C | x | x | 0%[46 µM] | x | x
CNC(=O)Cn1cc(S(=O)(=O)Cc2ccccc2F)c2ccccc21 | x | x | 1%[46 µM] | x | x
COC(=O)N[C@@H](c1cccc(F)c1)[C@@H](C)[N+](=O)[O-] | 10% | x | x | 2% | -5%
COc1ccc(/C=N/N2C(=O)C3C4C=CC(CC4)C3C2=O)c(OC)c1 (stereo unspecified) | 2.2µM* | x | -7%[46 µM] | x | x
Oc1ccc(N2CCN(C(c3cccs3)c3nnnn3CCc3ccccc3)CC2)cc1 (stereo unspecified) | 25µM* | -29 | u | -4% | -4%
Cc1cc2c3c(cccc3n1)C(=O)c1ccccc1-2 | -11% | x | x | x | -3%
CCCCN1C(=O)C(O)(CC(=O)c2ccccn2)c2ccccc21 (stereo unspecified) | 1µM* | x | 1%[46 µM] | x | x
Cc1ccc(C(=O)c2cn(CC(=O)NCc3ccccc3Cl)c3nc(C)ccc3c2=O)cc1 | x | x | 15%[46 µM] | x | x
O=C(NNc1ncnc2c1cnn2-c1ccccc1)c1cccc(Cl)c1 | x | x | -16%[46 µM] | x | x
Oc1ccc(Br)cc1/C=N/N1CCCCC1 | -14% | 38 | -14% | -5% | u
CC(C)COC(=O)C(C#N)c1nc2ccccc2nc1N1CCN(Cc2ccccc2)CC1 (stereo unspecified) | 13µM* | 27 | 6% | 3% | -15%
CCCCC(NC(=O)c1ccccc1)C(=O)OCC(=O)N1c2ccccc2Sc2ccccc21 (stereo unspecified) | 40µM* | 52 | -14% | -6% | -16%
CCOC(=O)C1(Cc2ccccc2Cl)CCN(S(=O)(=O)N(C)C)CC1 | 8.9µM* | x | x | x | x
SMILES | ALDH1A1 inh | PNC assembly inh | Lamin A splicing | ALOX12 inhib | HPGD inh
C/C(=N\Nc1ccc([N+](=O)[O-])cc1)c1ccc(N)cc1 | u | 27 | 0% | u | -22%
c1ccc(Cc2nnc3sc(-c4cccs4)nn23)cc1 | 2.8µM* | -26 | -8% | 5% | 8.9µM*
COc1cc2c(cc1NC(=O)c1cccc(S(=O)(=O)N(C)C)c1)oc1ccccc12 | u | -107* | u | -2% | u
COc1cc(/C=C2/SC(=O)N(Cc3ccccc3Cl)C2=O)ccc1OCc1ccncc1 | 0.45µM* | 26 | -2%[0.0737 µM] | 1% | 1%
CC(=O)Nc1nonc1-c1nnc(SCc2ccccc2C)n1C | x | x | 18%[46 µM] | x | x
CCOC(=O)c1c(NC(=O)C2CCCO2)sc2c1CCC2 (stereo unspecified) | 22µM* | u | u | -11% | -19%
Cc1cccc(/C=C2/SC(=O)N(Cc3ccccc3Cl)C2=O)n1 | 3.2µM* | 22 | 10% | -3% | -13%
O=c1c2ccccc2sn1-c1cc(S(=O)(=O)N2CCOCC2)ccc1N1CCOCC1 | 0.056µM* | u | u | 2.2µM* | 0.79µM*
COc1cccc([C@@H]2Oc3ccc(OC)cc3C[C@H]2OC(=O)N[C@H](C)C2CCCCC2)c1 | 0% | x | x | x | -8%
CC(=NCCN1CCN(C(C)=C2C(=O)c3ccccc3C2=O)CC1)C1=C(O)CC(C)(C)CC1=O | u | u | 3% | 3% | -7%
Clc1cccc(Cl)c1CNc1ccc(N2CCCC2)cc1 | 16µM* | x | -1%[46 µM] | x | x
O=C(O)/C=C\C=C/c1ccc2c(c1)OCO2 | -9%[13.5 µM] | x | x | -3%[11.4 µM] | -25%
O=c1c(-c2cccc(F)c2)nc2cncnc2n1Cc1ccccc1Cl | u | x | -1% | x | x
NC(=S)N/N=C/c1coc2cc(Br)ccc2c1=O | 2µM* | x | u | x | x
Cc1ccc([N+](=O)[O-])cc1NC(=O)c1ccoc1C | 20µM* | u | 10% | -3% | -19%
Cc1cccc(-c2nn3c(=O)cc(CN4CCN(C(=O)/C=C/c5ccccc5)CC4)nc3s2)c1 | x | x | -11%[46 µM] | x | x
COC(=O)C1(C(C)=O)CC2=CC[C@@H]3C(=O)N(c4ccccc4)C(=O)[C@@H]3[C@@H]2Cc2ccccc2[C@@H]1C[N+](=O)[O-] (stereo partly specified) | -9% | x | x | x | -9%
O=C(NN=C1CCCCCCCCCCC1)c1cccc(S(=O)(=O)N2CCOCC2)c1 | 13µM* | -3 | u | 2% | -17%
Cc1nn(-c2ccccc2)c(Cl)c1/C=C(\C#N)C(=O)NC(C)C | 14µM* | -25 | u | -4% | -26%
O=C(NCc1cccs1)C1CCC(CNS(=O)(=O)c2cccc3nsnc23)CC1 (stereo unspecified) | 22µM* | u | 6% | -5% | -24%
Cc1cc(Nc2ccc(F)cc2)n2nc(C)nc2n1 | -4% | -29 | -4% | 1% | -18%
CO/N=C(/C(=O)N[C@@H]1C(=O)N2C(C(=O)O)=C(COC(N)=O)CS[C@H]12)c1ccco1 | u | x | u | -2% | -2%
COc1ccc(C(=O)NNC(=O)c2ccccc2[N+](=O)[O-])cc1[N+](=O)[O-] | 13µM* | x | x | x | x
COc1ccc2cccc(N3CCN(CCNC(=O)c4ccc(F)cc4)CC3)c2c1 | u | x | x | -26% | u
Cc1cc(=O)oc2cc(Oc3ncccc3[N+](=O)[O-])ccc12 | u | x | 9%[46 µM] | x | x
C/C(CCc1oc2ccc(Cl)cc2c1-c1ccc(C)o1)=N\O | 4.5µM* | u | u | -20% | 32µM*
